These results are taken from PubChem BioAssay (NCATS).

Inconclusive results are not listed. Active and inactive are the calls of the source. Unless noted, calls come from the whole dose curve; as a rule, active = well fitted curve in the direction sought with a large enough effect; inconclusive = small, poorly fitted or top-dose-only effect, or another doubt; inactive = no such curve, though single readings can be large; an effect the other way counts as inactive or inconclusive.

Test [1] concerns the target Transient receptor potential cation channel subfamily V member 1 (Homo sapiens) (UniProt Q8NER1). The test is described as follows: HTS Assay for Compounds that Act as Enhancers of the Vanilloid Receptor 1 (AID 488979). Note: 0% is about no effect. A digest of the protocol: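 TRPV1-expressing cells loaded with Fluo-8 calcium dye; compounds added and calcium influx read kinetically for 3 min (agonist phase), then capsaicin at EC20 added and read 2 min more for enhancement. Fluorescence ex 480/em 520 nm.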

Test [2] concerns the target Thyrotropin receptor (Homo sapiens) (UniProt P16473). The test is described as follows: qHTS Assay for Antagonists of the Thyroid Stimulating Hormone Receptor (AID 488980). Note: series mostly up to about 58 µM; 0% is about no effect. In short, it runs like this:
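Cells expressing human TSHR (HEK293) are dispensed in HBSS/HEPES containing 70 uM RO 20-1724, compound is added, then TSH at EC80 (4 nM final). Antibody in lysis buffer follows, 30 minutes at room temperature before HTRF detection.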

Test [3] addresses D(1A) dopamine receptor (Homo sapiens) (UniProt P21728). The experiment in a line: HTS Assay for Allosteric Agonists of the Human D1 Dopamine Receptor: Primary Screen for Agonists (AID 488981). Note: 0% is about no effect. In short, it runs like this:
(§1)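 Tetracycline-induced HEK293 T-REx cells force-coupled to calcium signalling were incubated overnight at 30 C and dye-loaded at room temperature. Calcium flux over 180 s after compound addition flagged agonists; a further 180 s read after EC20 dopamine flagged potentiators.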

For test [4] the target is unchanged. The experiment in a line: HTS Assay for Allosteric Agonists of the Human D1 Dopamine Receptor: Primary Screen for Potentiators (AID 488982). Note: 0% is about no effect. A digest of the protocol:
as §1

Test [5] has the same target. The test is described as follows: HTS Assay for Allosteric Agonists of the Human D1 Dopamine Receptor: Primary Screen for Antagonists (AID 488983).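 Note: calcium flux response to an EC80 dopamine challenge measured with no-wash dye; % is set by controls: 0 for no effect and ±100 for the full control effect; nearly all actives have a fitted effect of over 65% in size.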 A digest of the protocol:
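Calcium flux readout, no-wash dye, inducible HEK293 T-REx D1 line (force-coupled). Compound added after 10 s baseline, 180 s kinetic read; then dopamine at EC80, further 180 s read.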

A short description of test [6]: Validation screen for small molecules that induce genotoxicity in human embryonic kidney (HEK293T) cells expressing luciferase-tagged ELG1 (AID 493106). Note: 0% is about no effect. In short, it runs like this:
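qHTS format; 2,000 HEK293T ELG1-luc cells/well; 23 nL compound via pin tool; 16 hr, 37 °C/5% CO2; ONE-Glo, 30 min RT; luminescence read.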

Test [7] has as its target ATPase family AAA domain-containing protein 5 (Homo sapiens) (UniProt Q96QE3). The test is described as follows: Validation screen for small molecules that inhibit ELG1-dependent DNA repair in human embryonic kidney (HEK293T) cells expressing luciferase-tagged ELG1 (AID 493107).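 Note: cells co-treated with the DNA-damaging agent 5-fluorouridine alongside compound; series mostly up to about 46 µM; % is set by controls: 0 for no effect and ±100 for the full control effect; inhibitors lower the ELG1-luciferase luminescence signal; nearly all actives have a fitted effect of over 70% in size.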 In short, it runs like this:
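ELG1-luciferase HEK293T reporter; 5-fluorouridine + compound/DMSO, 16 hr, 37 °C, 5% CO2; ONE-Glo 30 min RT; luminescence read, qHTS format.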

Test [8] addresses Thyrotropin-releasing hormone receptor (Homo sapiens) (UniProt P34981). The experiment in a line: qHTS for Small Molecule Agonists and Allosteric Enhancers of Human TRH Receptor: Validation Screen for Agonists (AID 493127;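 active = calcium activation more than 3 SD above the typical response in the agonist read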;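 note: intracellular calcium rise by fluo-8 fluorescence before TRH EC20 addition; 0% is about no effect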). Conditions: TRH receptor agonist cell assay; at 2 µM; stronger effect = higher value. A digest of the protocol: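 Read-out: intracellular calcium release measured kinetically by FDSS (fluo-8, ex 480/em 530 nm), 1 reading/s after a 10-cycle baseline. TRHR cells, 2000/well, cultured 18 h at 33.5C, dye-loaded at room temp. Compound-evoked positive calcium signal flags agonists.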

Test [9] in a line: Nrf2 qHTS screen for inhibitors: Validation (AID 493153; active = well fitted inhibition curve with a large enough effect in the main read-out, with a control signal flat, not every such curve was filed as active). Conditions: Potency: luciferase luminescence; viability change: measured here: cytotoxicity max response. In short, it runs like this:
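Concentration-response test in A549 ARE_Fluc reporter cells (5% FBS OPTI-MEM), compound exposure 18-24 h at 37°C, 5% CO2. Cell viability measured first by CellTiter-Fluor fluorescence; ARE-driven luciferase luminescence then measured as Nrf2 activity.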

Test [10] is described as follows: qHTS for Inhibitors of Cell Surface uPA Generation: Validation Assay (AID 493164).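 Note: RAW 264.7 macrophage cells exposed to compound for 18 h; 0% is about no effect.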 In short, it runs like this:
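Compounds are titrated over seven points (2.45 nM–38.3 uM final) onto pre-plated RAW 264.7 cells and incubated for 18 h. Retained intracellular ATP, measured with ATP-Lite, indicates blocked lethal factor entry.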

Test [11] deals with Galactokinase (Homo sapiens) (UniProt P51570). The test is described as follows: qHTS Validation Assay for Inhibitors of Human Galactokinase (GALK) (AID 493189). Note: 0% is about no effect. In short, it runs like this:
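Compounds were pin-transferred into ATP buffer, then GALK-galactose mix was added (final 5 nM enzyme, 100 uM galactose, 35 uM ATP). After 1 h at room temperature, remaining ATP was measured luminescently.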

A short description of test [12]: Validation screen for small molecules that induce DNA re-replication in SW480 colon adenocarcinoma cells (AID 504364). Note: 0% is about no effect. A digest of the protocol:
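Read-out: total Hoechst intensity of nuclei by fluorescence scanning imager; hits raise the fraction of nuclei with elevated DNA content. Cells received compound for 48 hr at 37 C before a 40 min stain.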

Test [13] concerns the target Peptidyl-prolyl cis-trans isomerase NIMA-interacting 1 (Homo sapiens) (UniProt Q13526). The experiment in a line: qHTS Validation Assay to Find Inhibitors of Pin1 (AID 504536; active = well fitted inhibition curve with a large enough effect in the polarisation, with a control signal flat, not every such curve was filed as active; the % refers to the polarisation;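 note: 0% = full Pin1 enzyme wells and -100% = no-enzyme wells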). In short, it runs like this:
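Fluorescence polarization competition: compounds (titration) displace HiFluor-488-labeled Pin1-1b peptide from Pin1 (0.3 uM final) in pH 7.5 HEPES buffer with DTT, 10 min at room temperature; %Activity normalized to no-enzyme wells, curves fitted.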

The target in test [14] is Phosphoglycerate kinase, glycosomal (Trypanosoma brucei brucei) (UniProt P07378). The experiment in a line: qHTS Validation Assay to Find Inhibitors of Phosphoglycerate Kinase (AID 504547).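 Note: control wells lack PGK and mark full inhibition.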 In short, it runs like this:
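In TEA buffer (100mM, pH 7.6) containing 5mM MgCl2 and 0.01% Tween-20, the GAPDH-coupled PGK reaction proceeded for 60 minutes at room temperature before a single luminescence reading using Kinase-Glo Plus.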

For test [15], the target named is phosphoglycerate mutase (Leishmania major) (UniProt Q4Q090). The test is described as follows: qHTS Validation Assay to Find Inhibitors of Phosphoglycerate Mutase (AID 504548).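 Note: end-point luminescence from Kinase-GloPlus after the PGAM reaction; series mostly up to about 58 µM; % is set by controls: 0 for no effect and ±100 for the full control effect.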 Conditions: Potency: inhibition qHTS. A digest of the protocol: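 L. major PGAM (1.25nM final) was added to substrate buffer and pinned compound, incubated 45 minutes at room temperature, then Kinase-GloPlus added; luminescence read after 10 minutes. Buffer: 100 mM TEA pH 7.6, 5 mM MgCl2, 0.01% Tween-20.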
Chain of phosphoglycerate mutase (Leishmania major) (Q4Q090 1-553): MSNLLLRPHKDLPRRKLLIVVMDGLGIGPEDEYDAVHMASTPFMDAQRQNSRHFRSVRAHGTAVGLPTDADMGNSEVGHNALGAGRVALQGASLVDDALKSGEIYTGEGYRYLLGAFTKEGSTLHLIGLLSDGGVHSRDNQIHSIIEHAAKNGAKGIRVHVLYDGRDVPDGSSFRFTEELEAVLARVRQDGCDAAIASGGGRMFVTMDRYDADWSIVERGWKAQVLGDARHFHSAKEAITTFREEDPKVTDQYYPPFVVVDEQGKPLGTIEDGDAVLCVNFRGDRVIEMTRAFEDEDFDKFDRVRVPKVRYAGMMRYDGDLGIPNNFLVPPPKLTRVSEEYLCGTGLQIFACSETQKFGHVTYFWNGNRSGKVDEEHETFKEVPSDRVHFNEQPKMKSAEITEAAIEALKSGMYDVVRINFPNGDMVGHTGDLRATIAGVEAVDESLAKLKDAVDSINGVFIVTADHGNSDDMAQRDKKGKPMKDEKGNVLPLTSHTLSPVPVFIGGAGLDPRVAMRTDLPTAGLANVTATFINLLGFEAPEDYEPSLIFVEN

For test [16], the target named is Ubiquitin carboxyl-terminal hydrolase 1 (Homo sapiens) (UniProt O94782). The test is described as follows: Inhibitors of USP1/UAF1: Pilot qHTS (AID 504865).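 Note: rhodamine fluorescence freed from ubiquitin-rhodamine substrate followed over time; top concentration of the series differs between compounds; % is set by controls: 0 for no effect and ±100 for the full control effect; nearly all actives have a fitted effect of over 35% in size.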 In short, it runs like this: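 Kinetic fluorescence assay: 1nM USP1/UAF1, 15 min compound preincubation, then 150nM Ub-Rho; 480/540 nm.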
Chain of Ubiquitin carboxyl-terminal hydrolase 1 (Homo sapiens) (O94782 whole entry, looked up): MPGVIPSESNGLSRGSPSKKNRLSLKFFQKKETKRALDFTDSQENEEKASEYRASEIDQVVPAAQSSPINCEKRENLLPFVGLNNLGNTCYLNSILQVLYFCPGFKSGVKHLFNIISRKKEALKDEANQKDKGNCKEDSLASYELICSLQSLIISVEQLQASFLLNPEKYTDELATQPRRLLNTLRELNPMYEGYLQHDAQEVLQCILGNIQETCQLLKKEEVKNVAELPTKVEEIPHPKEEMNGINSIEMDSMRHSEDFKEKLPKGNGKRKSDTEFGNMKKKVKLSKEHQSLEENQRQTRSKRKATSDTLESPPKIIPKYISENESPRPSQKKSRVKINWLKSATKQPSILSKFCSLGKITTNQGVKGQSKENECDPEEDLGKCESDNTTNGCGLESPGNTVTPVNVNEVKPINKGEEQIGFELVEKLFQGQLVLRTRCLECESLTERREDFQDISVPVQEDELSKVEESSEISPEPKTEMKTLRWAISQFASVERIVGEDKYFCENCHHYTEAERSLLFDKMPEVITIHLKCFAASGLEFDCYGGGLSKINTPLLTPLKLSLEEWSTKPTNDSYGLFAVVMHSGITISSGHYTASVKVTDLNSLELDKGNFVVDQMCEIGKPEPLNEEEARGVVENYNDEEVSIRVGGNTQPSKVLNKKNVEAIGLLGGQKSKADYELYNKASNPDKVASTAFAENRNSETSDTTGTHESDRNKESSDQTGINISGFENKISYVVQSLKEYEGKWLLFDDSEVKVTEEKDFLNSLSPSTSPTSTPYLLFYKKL
Test [17] can be described thus: qHTS for Inhibitors of ATXN expression: Validation of Cytotoxic Assay (AID 588349). Note: % is set by controls: 0 for no effect and ±100 for the full control effect. In short, it runs like this:
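Cytotoxicity counter-screen: HEK293 cells exposed to compound titrations, 72 hr, 37 degrees C. Read-out is intracellular ATP (CellTiter Glo luminescence) as a viability measure.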

Test [18] can be described thus: qHTS for Inhibitors of ATXN expression: Validation (AID 588378). Note: series mostly up to about 57 µM; % is set by controls: 0 for no effect and ±100 for the full control effect; nearly all actives have a fitted effect of over 75% in size. In short, it runs like this: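 Validation of ATXN2 expression inhibitors uses a cell-based luciferase fusion reporter in HEK293 cells, with 24 h compound exposure and paired viability (fluorescence) and reporter (luminescence) end-point reads.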

Chain of ATPase family AAA domain-containing protein 5 (Homo sapiens) (Q96QE3 whole entry, looked up, the tested form may be a part): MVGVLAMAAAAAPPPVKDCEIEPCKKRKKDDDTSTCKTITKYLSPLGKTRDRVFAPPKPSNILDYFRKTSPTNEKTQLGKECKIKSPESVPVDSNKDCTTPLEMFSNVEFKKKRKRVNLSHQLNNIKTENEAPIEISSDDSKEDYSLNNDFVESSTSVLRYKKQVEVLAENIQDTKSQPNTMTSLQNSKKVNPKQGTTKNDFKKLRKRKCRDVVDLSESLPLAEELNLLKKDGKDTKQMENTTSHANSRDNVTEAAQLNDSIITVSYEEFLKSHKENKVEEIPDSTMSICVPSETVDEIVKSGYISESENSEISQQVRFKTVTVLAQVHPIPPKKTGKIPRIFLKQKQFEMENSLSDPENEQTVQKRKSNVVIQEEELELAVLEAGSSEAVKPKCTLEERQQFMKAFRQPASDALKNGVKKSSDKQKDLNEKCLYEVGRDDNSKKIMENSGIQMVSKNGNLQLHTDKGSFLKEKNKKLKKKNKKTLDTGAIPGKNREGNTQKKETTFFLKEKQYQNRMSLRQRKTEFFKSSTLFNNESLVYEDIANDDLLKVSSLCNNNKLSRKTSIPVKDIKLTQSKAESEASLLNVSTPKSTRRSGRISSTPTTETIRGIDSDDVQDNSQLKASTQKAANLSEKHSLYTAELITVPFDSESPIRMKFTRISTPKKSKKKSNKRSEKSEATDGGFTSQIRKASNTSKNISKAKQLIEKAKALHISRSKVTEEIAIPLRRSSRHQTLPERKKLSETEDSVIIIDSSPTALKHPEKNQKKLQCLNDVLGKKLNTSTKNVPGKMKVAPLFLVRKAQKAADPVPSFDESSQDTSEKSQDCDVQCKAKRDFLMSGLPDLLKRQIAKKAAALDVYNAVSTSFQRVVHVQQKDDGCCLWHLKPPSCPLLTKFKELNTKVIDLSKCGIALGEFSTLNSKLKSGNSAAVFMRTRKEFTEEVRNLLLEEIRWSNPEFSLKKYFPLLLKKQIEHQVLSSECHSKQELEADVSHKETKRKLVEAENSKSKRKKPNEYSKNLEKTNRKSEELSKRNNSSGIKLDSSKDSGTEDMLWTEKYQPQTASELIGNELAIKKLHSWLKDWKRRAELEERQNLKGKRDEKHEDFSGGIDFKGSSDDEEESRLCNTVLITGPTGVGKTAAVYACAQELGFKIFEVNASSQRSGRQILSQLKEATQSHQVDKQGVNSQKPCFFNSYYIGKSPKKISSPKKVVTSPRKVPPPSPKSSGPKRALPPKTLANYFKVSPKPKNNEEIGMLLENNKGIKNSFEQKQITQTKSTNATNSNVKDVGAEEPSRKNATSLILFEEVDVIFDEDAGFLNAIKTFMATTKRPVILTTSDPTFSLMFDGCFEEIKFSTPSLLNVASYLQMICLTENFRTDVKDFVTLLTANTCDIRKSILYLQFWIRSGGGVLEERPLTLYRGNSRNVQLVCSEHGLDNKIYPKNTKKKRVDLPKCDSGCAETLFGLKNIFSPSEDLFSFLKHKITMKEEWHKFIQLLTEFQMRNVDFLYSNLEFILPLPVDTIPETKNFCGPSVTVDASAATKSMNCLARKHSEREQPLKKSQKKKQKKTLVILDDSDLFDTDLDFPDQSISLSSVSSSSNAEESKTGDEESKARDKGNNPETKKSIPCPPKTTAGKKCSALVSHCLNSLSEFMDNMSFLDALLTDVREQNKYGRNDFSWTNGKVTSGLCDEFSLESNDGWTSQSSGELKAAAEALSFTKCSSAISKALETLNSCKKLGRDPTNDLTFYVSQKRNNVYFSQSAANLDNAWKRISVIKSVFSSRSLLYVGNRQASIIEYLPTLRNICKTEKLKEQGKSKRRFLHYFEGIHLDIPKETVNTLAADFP
Chain of Thyrotropin receptor (Homo sapiens) (P16473 whole entry, looked up): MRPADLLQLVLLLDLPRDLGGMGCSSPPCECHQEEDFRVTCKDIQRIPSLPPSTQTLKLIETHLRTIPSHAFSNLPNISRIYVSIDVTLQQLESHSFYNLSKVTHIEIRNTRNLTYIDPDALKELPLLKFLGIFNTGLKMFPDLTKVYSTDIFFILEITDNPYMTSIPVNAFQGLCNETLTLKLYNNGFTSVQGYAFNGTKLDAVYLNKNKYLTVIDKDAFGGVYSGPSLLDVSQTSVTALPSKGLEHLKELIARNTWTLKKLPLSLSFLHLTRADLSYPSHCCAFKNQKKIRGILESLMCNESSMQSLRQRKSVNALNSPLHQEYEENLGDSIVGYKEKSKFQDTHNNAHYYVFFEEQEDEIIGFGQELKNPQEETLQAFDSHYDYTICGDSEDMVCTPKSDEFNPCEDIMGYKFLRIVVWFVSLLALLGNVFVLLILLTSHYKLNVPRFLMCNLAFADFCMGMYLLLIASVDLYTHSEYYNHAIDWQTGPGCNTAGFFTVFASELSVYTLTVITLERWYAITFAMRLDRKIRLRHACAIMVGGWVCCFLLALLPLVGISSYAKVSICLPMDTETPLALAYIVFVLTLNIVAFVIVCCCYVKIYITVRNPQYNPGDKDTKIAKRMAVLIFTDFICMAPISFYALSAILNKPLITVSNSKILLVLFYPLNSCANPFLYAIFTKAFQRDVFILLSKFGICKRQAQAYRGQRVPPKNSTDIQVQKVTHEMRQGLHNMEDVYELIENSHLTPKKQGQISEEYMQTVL
Chain of Transient receptor potential cation channel subfamily V member 1 (Homo sapiens) (Q8NER1 whole entry, looked up): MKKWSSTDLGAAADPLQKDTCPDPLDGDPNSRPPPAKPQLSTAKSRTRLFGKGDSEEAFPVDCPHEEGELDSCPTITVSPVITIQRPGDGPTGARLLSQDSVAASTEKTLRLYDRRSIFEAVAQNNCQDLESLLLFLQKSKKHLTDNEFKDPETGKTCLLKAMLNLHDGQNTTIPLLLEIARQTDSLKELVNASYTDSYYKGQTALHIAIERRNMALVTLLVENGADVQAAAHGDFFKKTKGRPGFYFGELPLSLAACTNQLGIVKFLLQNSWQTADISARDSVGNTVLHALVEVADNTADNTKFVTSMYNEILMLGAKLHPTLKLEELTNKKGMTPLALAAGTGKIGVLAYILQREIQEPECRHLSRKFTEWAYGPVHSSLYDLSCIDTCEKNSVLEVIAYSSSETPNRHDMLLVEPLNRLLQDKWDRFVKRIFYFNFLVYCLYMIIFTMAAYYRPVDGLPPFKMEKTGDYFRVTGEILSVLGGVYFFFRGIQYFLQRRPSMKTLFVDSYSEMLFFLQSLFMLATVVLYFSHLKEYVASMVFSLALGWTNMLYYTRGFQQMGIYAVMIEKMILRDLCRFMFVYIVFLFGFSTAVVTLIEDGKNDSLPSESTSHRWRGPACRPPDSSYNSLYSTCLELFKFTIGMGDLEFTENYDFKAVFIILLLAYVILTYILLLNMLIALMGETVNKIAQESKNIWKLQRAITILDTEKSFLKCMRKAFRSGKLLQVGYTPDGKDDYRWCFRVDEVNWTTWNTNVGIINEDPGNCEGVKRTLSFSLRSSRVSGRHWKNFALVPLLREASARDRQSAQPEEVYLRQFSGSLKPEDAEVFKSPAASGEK
Chain of Peptidyl-prolyl cis-trans isomerase NIMA-interacting 1 (Homo sapiens) (Q13526 whole entry, looked up): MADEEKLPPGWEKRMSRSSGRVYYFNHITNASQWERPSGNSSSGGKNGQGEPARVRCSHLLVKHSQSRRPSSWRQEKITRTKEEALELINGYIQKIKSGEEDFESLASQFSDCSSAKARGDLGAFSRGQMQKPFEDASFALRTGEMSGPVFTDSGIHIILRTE

Turning to `O=C(O)Cc1ccc(O)c(O)c1`, the result in test [1], in [2] and in [10] was inactive. The Potency result in test [3], in test [4], in [5], in [6], in [7] and in test [9] was “inactive” in each case. The Potency result in test [11], in [12], in test [13], in test [14], in test [15] and in [16] was “inactive” in each case. Also, the Potency entry in test [17] and in test [18] was “inactive” each time. Further, the activation in [8] is 0.938% (inactive). For the same molecule, the viability change in [9] was 9.81%.
As for `O=C(O)c1ccccc1Nc1ccccc1`, the outcome in test [1], in test [2] and in test [10] was inactive. Further, the Potency entry in test [3], in test [4], in test [5], in test [6], in [7] and in test [9] was “inactive” throughout. The Potency result in test [11], in [12], in test [13], in [14], in test [15] and in test [16] was “inactive” in each case. Moreover, the Potency result in test [17] and in [18] was “inactive” each time. Further, the activation in [8] is -4.31% (inactive). The same molecule yielded a viability change in test [9] of 10.9%.
On to `Cc1cc2c(cc1Cl)N(C(=O)Nc1ccnc3ccccc13)CC2`, for which the result in test [1], in test [2] and in [10] was inactive. Further, the Potency entry in test [3], in test [4], in test [5], in test [6], in test [7] and in [9] was “inactive” each time. For the same molecule, the Potency result in test [11], in test [12], in test [13], in test [14], in test [15] and in [16] was “inactive” throughout. Also, the Potency entry in test [17] and in test [18] was “inactive” each time. The activation in test [8] is 1.44% (inactive). In test [9], this molecule registered a viability change of 1.57%.
With `Cn1c(=O)[nH]c2ncn(C)c2c1=O`, the outcome in test [1], in test [2] and in [10] was inactive. Besides, the Potency result in [3], in test [4], in [5], in test [6], in test [7] and in [9] was “inactive” throughout. The Potency result in [11], in test [12], in test [13], in [14], in test [15] and in test [16] was “inactive” in each case. Besides, the Potency result in test [17] and in test [18] was “inactive” throughout. Besides, the activation in test [8] is 0.188% (inactive). The molecule further registered a viability change in test [9] of 1.53%.
`CCSC(=N)N`: the outcome in test [1], in test [2] and in [10] was inactive. For the same molecule, the Potency result in [3], in test [4], in test [5], in test [6], in [7] and in test [9] was “inactive” each time. Moreover, the Potency result in test [11], in test [12], in test [13], in test [14], in test [15] and in [16] was “inactive” throughout. The Potency result in test [17] and in test [18] was “inactive” in each case. For the same molecule, in test [8], the activation was 0.812% (inactive). The same molecule came in with a viability change in test [9] of 0.659%.
With `O=C(O)C1CN(CCCP(=O)(O)O)CCN1` (configuration not stated), the outcome in [1], in test [2] and in test [10] was inactive. The Potency result in [3], in test [4], in [5], in test [6], in [7] and in test [9] was “inactive” throughout. Further, the Potency result in test [11], in test [12], in test [14], in [15], in [16] and in test [17] was “inactive” throughout. In addition, the Potency result in test [18] is “inactive”. For the same molecule, the activation in test [8] was 0.188% (inactive). Besides, the viability change in [9] was 8.53%.
Regarding `CC1CCN(CC[C@H]2CCCN2S(=O)(=O)c2cccc(O)c2)CC1`, the result in test [1], in test [2] and in test [10] was inactive. The Potency entry in [3], in test [4], in test [5], in [6], in [7] and in test [9] was “inactive” in each case. Besides, the Potency entry in test [11], in test [12], in test [13], in [14], in test [15] and in [16] was “inactive” throughout. Moreover, the Potency result in test [17] and in [18] was “inactive” throughout. Besides, in test [8], the activation is 2.44% (inactive). In [9], the viability change was found to be 8.25%.
